HCV inh = inhibitors of hepatitis C virus infection. Huh7.5.1 HCVcc-Cre infection, luciferase reporter, 44 h. Potency, µM (highest dose often 41.8 µM), usual class: inhibitors. actives 3.4% (n = 340,000); active = well fitted inhibition curve with a large enough effect; inconclusive = small, poorly fitted or top-dose-only effect, or another doubt; inactive = no such curve, though single readings can be large or run the other way
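Cells (1,000/well) were plated 4 h before compound, then infected with HCVcc-Cre virus (~0.5 moi). After 44 h further culture, infection was read as luciferase luminescence following a 15 min substrate incubation at room temperature.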
Vaccinia mCherry = inhibitors of vaccinia virus infection (mCherry reporter signal); Vaccinia virus mCherry reporter infection, fluorescence; AID 720579; actives 0.63% (n = 310,000); Potency, µM (highest dose often 36.5 µM), usual class: inhibitors; calls by dose curve; tested in A549 cells; also: nearly all actives have a fitted effect of over 35% in size
HCMV inh = blocks human cytomegalovirus replication; activity change, negative = inhibition, % at 57.5 µM; actives 4.5% (n = 410,000); HFF cells, HCMV-luciferase reporter, 72 h; active compounds read low; in the data active = activity change below about -60%; inconclusive = no clear call, values can overlap the other calls; inactive = above about -39%
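Human foreskin fibroblasts infected with luciferase-reporter HCMV at MOI 1 PFU/cell, compounds at two doses. Luciferase measured 72 h post infection; normalized to buffer-only basal and Salinomycin (10uM) controls.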
VACV Venus inh = vaccinia inhibition (Venus reporter). Vaccinia virus Venus reporter expression, fluorescence. Potency, µM (top dose mostly 36.5 µM), usual class: inhibitors. actives 0.46% (n = 330,000). AID 720580; calls by dose curve; tested in A549 cells; also: nearly all actives have a fitted effect of over 30% in size
FMDV inh = foot and mouth disease virus antiviral activity; FMDV antiviral cell-based qHTS; actives 1.2% (n = 410,000); Potency, µM (titrated, usually from 57.9 µM), actives largely listed as inhibitors; calls by dose curve; tested in HEK293T cells; also: read-out not given here; nearly all actives have a fitted effect of over 45% in size
A number is an active result; 0 = inactive; ? = inconclusive; - = no result shown; [ ] = dose if it differs, or a comment. Sampled rows, rich in hits. Any-hit rate of the full collection: about 7.3%.

SMILES	HCV inh	Vaccinia mCherry	HCMV inh	VACV Venus inh	FMDV inh
Cc1nccn1CC(O)COc1ccc(Cl)cc1Cl (stereo not drawn)	?	0	0	0	0.45µM
CCCCn1c(-c2ccccc2)cnc1SCC(=O)NCCc1ccc(OC)c(OC)c1	11.2µM	0	0	0	-
COc1cc(-c2cc(C(=O)Nc3ccc(O)cc3)c3ccccc3n2)cc(OC)c1OC	?	?	0	0	?
CC1CCc2onc(C(=O)N3CCN(c4ccccc4)CC3)c2C1 (stereo not drawn)	-	0	?	0	0
CN(C)S(=O)(=O)c1ccc(Cl)c(NC(=O)CN2CCN(Cc3ccc4c(c3)OCO4)CC2)c1	?	-	-60	-	?
Cc1cc(C)c(C#N)c(SCc2nnc(-c3ccccc3[N+](=O)[O-])o2)n1	?	0	-95	0	0
CCn1c(-c2ccccc2Cl)nn(CC(=O)NCCc2ccccc2)c1=S	0	0	0	0	0
COc1ccc(C(=O)N2CCN(c3ccc(NC(=O)c4ccco4)cc3)CC2)cc1	0	0	-76	0	0
CC(C)(C)[C@@H]1COC(=O)[C@H](Cc2ccc(F)cc2)CC/C=C\C[C@@H](CC(=O)NCCO)C(=O)N1	?	0	0	0	0
COc1ccc(CC(=O)NCc2cccc(CNC(=O)Cc3ccc(OC)c(OC)c3)c2)cc1OC	0	-	0	-	0
Cc1c(NC(=O)COC(=O)COc2ccc(Nc3ccccc3)cc2)c(=O)n(-c2ccccc2)n1C	0	0	0	0	0
CN(Cc1ccccc1)C(=O)CSc1nc2ccsc2c(=O)n1-c1ccc(F)cc1	-	0	?	0	0
CCN(CC)C(=O)C1=C(C)N(Cc2ccc(C(C)(C)C)cc2)C(=O)C(CC(=O)NC(c2ccccc2)c2ccccc2)C1 (stereo not drawn)	-	?	0	12.6µM	?
CCOC(=O)C1=C(C)N(CC(C)C)C(=O)/C1=C\c1cccs1	?	0[7.34 µM]	0	0[7.34 µM]	0
CC1=C(O)C(=O)C=C2C1=CC=C1C2(C)CCC2(C)C3CC(C)(C(=O)O)CCC3(C)CCC12C (stereo not drawn)	?	22µM	-78	10µM	0
CCc1ccc(NC(=O)CSc2ccc3nc(-c4ccc(OC)cc4)cn3n2)cc1	-	0	0	0	0
CCN1CCN(CCCNC(=O)C2c3ccccc3C(=O)N(c3ccc(OC)cc3)C2c2ccc(OC)cc2)CC1 (stereo not drawn)	0	0	-62	0	0
O=C(O)CCC(=O)OCCN(Cc1ccc(Oc2ccc([N+](=O)[O-])cc2)cc1)C(=O)C(Cl)Cl	?	0	0	0	0
Cn1c(=O)c2c(nc(SCC(=O)NCC3CCCO3)n2C)n(C)c1=O (stereo not drawn)	0	0	0	0	0
COc1c(C(=O)Nc2ccc(CN3CCOCC3)cc2)cc2ccccc2c1Br	13µM	0	0	?	?
C/C(=N\NC(=O)c1nnn(-c2nonc2N)c1CN(C)c1ccccc1)c1ccccc1O	?	?	-100	?	0
COc1ccc(CCNC(=O)c2ccc(CNS(=O)(=O)c3cccc(Cl)c3)cc2)cc1OC	7.94µM	0	0	0	?
c1ccc(COc2cccc(-c3cc4nc(NCc5ccc6c(c5)OCO6)ccn4n3)c2)cc1	-	0	0	0	0
CCCCC[C@@H](C)N1C[C@H](COCc2ccccc2)Oc2cc(N3CC[C@H](O)C3)ccc2S1(=O)=O	-	0	0	0	0
Cc1ccc(Cl)cc1N1CCN(C(=O)CN(c2ccccc2)S(=O)(=O)N(C)C)CC1	?	0	0	0	20µM
SMILES	HCV inh	Vaccinia mCherry	HCMV inh	VACV Venus inh	FMDV inh
CN1CCN(CCCNC(=O)c2ccc3c(=O)n(CCc4ccccc4)c(=O)[nH]c3c2)CC1	0	0	0	0	0
Cc1cccnc1C(NC(=O)C1CCN(Cc2ccccc2)CC1)c1ccc(F)cc1 (stereo not drawn)	-	0	-62	0	0
COc1ccccc1N1CCN(c2ncnc3c2cnn3C)CC1	-	0	0	0	0
Cc1nn(C2CCS(=O)(=O)C2)c(Cl)c1/C=C/C(=O)OCC(=O)c1cc(C)n(-c2ccc(F)cc2)c1C (stereo not drawn)	4µM	?	-86	0	?
Cc1cc(C)cc(NC(=O)Cn2nnc(C(=O)Nc3cc(C)cc(C)c3)c2N)c1	-	0	-83	0	0
Cc1ccc2nc(N(CCCN(C)C)C(=O)c3ccc(Br)s3)sc2c1	10µM	0	0	0	0
O=C(c1ccco1)N1CCC2(CCN(Cc3cc(C(F)(F)F)cc(C(F)(F)F)c3)CC2)CC1	-	-	-	-	0
CCN(CC)CCn1c2ccccc2c2nc3ccc([N+](=O)[O-])cc3cc21	?	0	-98.3	0	0
N#CC1=C(N)OC2=C(CCc3ccccc32)C1c1ccccc1 (stereo not drawn)	?	?	-92	?	?
CCc1ccc(Nc2nnc(SCC(=O)c3c(N)n(C4CC4)c(=O)[nH]c3=O)s2)cc1	0	-	0	-	0
COc1ccc(Cl)cc1NC(=O)CN(C1CCCCC1)S(C)(=O)=O	4.47µM	-	0	-	?
CCOC(=O)c1ccc(NC(=O)CC(=O)Nc2ccc3nc4n(c(=O)c3c2)CCCCC4)cc1	-	0	?	0	0
